Screening results: PubChem BioAssay, several laboratories
Hits are enriched below; roughly 1.5% of the tested compounds scored in any of these assays.
PLK1 kinase inh – human PLK1 kinase inhibitors, primary screen, biochemical, TR-FRET | Serine/threonine-protein kinase PLK1 (Homo sapiens), P53350 | recombinant PLK1 kinase, TR-FRET peptide phosphorylation | inhibition, % at 10 µM | 97,000 compounds, 0.53% hits | AID 619, 2007;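 active = inhibition of 50% or more in the single-concentration screen; inactive = inhibition below 50%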;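 note: 0% = DMSO max control and 100% = H-89 dihydrochloride min control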
Target sequence (P53350 whole entry, looked up): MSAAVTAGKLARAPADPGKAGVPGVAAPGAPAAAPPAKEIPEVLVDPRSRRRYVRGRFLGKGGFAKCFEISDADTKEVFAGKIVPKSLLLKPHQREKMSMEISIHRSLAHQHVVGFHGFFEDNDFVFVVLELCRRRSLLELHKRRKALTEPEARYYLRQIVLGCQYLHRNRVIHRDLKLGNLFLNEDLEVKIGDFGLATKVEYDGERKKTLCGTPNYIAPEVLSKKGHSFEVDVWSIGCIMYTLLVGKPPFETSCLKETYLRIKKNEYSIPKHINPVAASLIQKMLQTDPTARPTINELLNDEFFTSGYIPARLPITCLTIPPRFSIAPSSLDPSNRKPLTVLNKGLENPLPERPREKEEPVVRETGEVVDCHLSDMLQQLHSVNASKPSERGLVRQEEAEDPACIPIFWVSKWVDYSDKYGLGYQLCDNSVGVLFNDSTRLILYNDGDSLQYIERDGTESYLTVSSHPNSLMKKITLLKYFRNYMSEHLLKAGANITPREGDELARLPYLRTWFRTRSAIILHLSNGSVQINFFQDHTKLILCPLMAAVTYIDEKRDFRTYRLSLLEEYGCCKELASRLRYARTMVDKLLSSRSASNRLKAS
Smad3 inh – Smad3/FoxH1 peptide binding inhibitors, primary screen, biochemical, TR-FRET | TR-FRET Smad3/Dy647-FoxH1 peptide binding, europium anti-His | inhibition, % at 25 µM | 88,000 compounds, 0.29% hits | AID 630, 2007;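 active = compounds that reduce the energy-transfer binding signal between the protein and its labelled peptide by more than half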;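 note: 0% = Smad3 plus labelled peptide maximal FRET and 100% = peptide-only background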
EphB4 antag – EphB4-ephrin-B2 interaction antagonists, primary screen, biochemical, TNYL-RAW peptide probe, fluorescence polarization; inhibition, % at 7 µM; Ephrin type-B receptor 4 (Homo sapiens), P54760; 97,000 compounds, 0.15% hits; EphB4 LBD / TNYL-RAW-Alexa532 peptide;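 active = inhibition above the screen-wide mean inhibition plus 3 SD, cut at about 15% in these data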;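 note: 0% = DMSO wells and 100% = excess unlabeled TNYL-RAW peptide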
FAK inh – FAK kinase inhibitors, primary screen, biochemical; Focal adhesion kinase 1 (Homo sapiens), Q05397; biochemical FAK kinase activity assay; inhibition, %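 (tested at 7 µM)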; 97,000 compounds, 0.84% hits;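 note: 0% = DMSO and 100% = reference compound high control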
PLK1 PBD inh – Plk1 polo box domain binding inhibitors, primary screen, biochemical, fluorescence polarization. 97,000 compounds, 0.13% hits. inhibition, %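 (tested at about 20 µM)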. Plk1 PBD phosphopeptide binding. Serine/threonine-protein kinase PLK1 (Homo sapiens), P53350; in the data active = inhibition above about 34%, passing the limit was not always enough
PBD redox DR – redox cycling hydrogen peroxide generation, dose response, artefact control for Plk1 PBD inhibitor project, biochemical | AID 876, 2007 | EC50, µM | redox cycling H2O2 generation, DTT, counter-screen | shares compounds with PLK1 PBD inh | 120 tested, under 10 active; call rule not given here
FAK inh conf – FAK kinase inhibitors, retest, confirmation, biochemical | 750 compounds, 28% hits | inhibition, % at 7 µM | AID 794, 2007 | shares compounds with FAK inh | FAK kinase biochemical inhibition assay
Starred values were filed as active, the others as inactive; x = no result given. Cut-off read from the data, not from the text of the source, unless noted: active = inhibition above about 19%; inactive = the rest.

SMILES	PLK1 kinase inh	Smad3 inh	EphB4 antag	FAK inh	PLK1 PBD inh	FAK inh conf	others
O=CC(Cl)P(=O)(N1CCCCC1)N1CCCCC1 (stereo not drawn)	-4.9	-2.8	4.8	-3.1	3.0	x
O=C1Nc2ccccc2/C1=C/c1cnc[nH]1	60.7*	x	-1.9	74.8*	-10.4	47.0*
c1cc2c(cc1CCNC1C3CC4CC(C3)CC1C4)OCO2 (stereo not drawn)	-12.0	3.6	2.7	1.2	12.6	x
CN1C(=O)N(C)C(=O)C2(Sc3ccccc3C2=O)C1=O	-8.9	-8.6	9.2	-5.3	57.2*	x	PBD redox DR=>50
O=c1[nH]c2ccccc2c(=O)n1-c1cccc(Cl)c1	-0.7	x	-3.2	-1.5	-13.4	x
COCCCn1c(N)c(C(=O)OC(C)COC)c2nc3ccccc3nc21 (stereo not drawn)	x	0.8	x	x	x	x
O=P(C(=Nc1ccc(Cl)cc1)N1CCOCC1)(N1CCOCC1)N1CCOCC1	-11.4	2.2	-2.5	-0.5	-4.7	x
CCC(C)NC(=O)c1c(N)n(CCCOC)c2nc3ccccc3nc12 (stereo not drawn)	-6.6	52.0*	-8.0	37.2*	-9.7	2.4
CC12CN3CC(C)(CN(C1)P3(=O)Oc1ccccc1)C2=O (stereo not drawn)	3.5	6.5	-7.0	50.5*	0.9	2.3
CN1CCN(c2ccc(N)cc2)CC1	14.6	11.4	2.2	67.2*	-8.6	74.3*
CN1CCN(c2ccc(C=O)cc2)CC1	-4.2	-5.6	2.1	1.3	-12.6	x
O=[N+]([O-])c1ccc(N2CCNCC2)cc1NCC1CCCO1 (stereo not drawn)	-7.1	x	-5.1	-3.3	47.2*	x	PBD redox DR=>50
